The values that follow come from PubChem BioAssay AID2023 (NMMLSC, 2009).

Each structure is given as a SMILES string. Among all 320,000 compounds or so, about 1,100 (0.34%) were called active. The entries come from a sample that favours actives as a whole. A number with no mark means an inactive call.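 Rule for the calls: active = GFP response vs DMSO above a set limit, about the screen mean plus 3 SD (cut at about 150% in these data); inconclusive = under 70 cell events counted for the yeast strain; inactive = the rest.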

The experiment can be described thus: TOR pathway LAP4-GFP level changes – S. cerevisiae, multiplex flow cytometry, MLPCN library, primary screen (AID 2023). The note with it: 3 h, at 10 µM, stronger effect = higher value. In general terms: A flow cytometer gives signals particle by particle.
Consider `NCCc1c[nH]c2ccc(O)cc12`, for which the GFP response vs DMSO is 307% [may fluoresce violet] (active).

On to `COc1cccc(N2C(=O)NC(=O)/C(=C\c3cn(C)c4ccccc34)C2=O)c1`, for which the GFP response vs DMSO was 104%.

On to `Cc1cccc2c(CCN)c[nH]c12`, for which the GFP response vs DMSO was 105%. In the case of `CNCC[C@H](Oc1ccc(C(F)(F)F)cc1)c1ccccc1`, the GFP response vs DMSO is 106%.

In the case of `O=C(Cc1ccccc1)N1CCN(C2CCCCCC2)CC1`, the GFP response vs DMSO is 95.7%. The value for `O=C1NC(=O)N(Cc2ccco2)C(=O)/C1=C\c1ccc(-c2ccc(F)cc2)o1` was 182% (active); that for `CC1CCC(N(C)C2CCN(C)CC2)CC1` (stereo not given) was 94.4%. For `COc1ccc(C2N3CC(C)(C)CN23)cc1` (stereo not given) the value was 95% [median GFP as percent of DMSO wells]; for `Cc1ccc(S(=O)(=O)N(C)c2ccc(C(=O)NCC3(N(C)C)CCCCC3)cc2)cc1`, 91.7%.

For the compound `O=C1NC(=O)N(CCc2ccc(F)cc2)C(=O)/C1=C/C=C/c1ccccc1`, the GFP response vs DMSO was 111%. The value for `C/C(CCc1c[nH]c2ccccc12)=N\O` was 102%. For `CN(C)C(=O)NC(O)C(Cl)(Cl)Cl` (stereo not given) the value was 108%; for `COc1ccc(N2C(=O)/C(=C/c3ccco3)C(=O)NC2=S)cc1`, 170% (active); for `O=C1NC(=O)N(Cc2ccco2)C(=O)/C1=C\c1cccn1CCOc1ccccc1`, 111%. Turning to `COc1ccc(CN2C(=O)NC(=O)/C(=C\c3ccc(OC)c(OC)c3OC)C2=O)cc1`, the GFP response vs DMSO was 109%.
